# From PubChem BioAssay (Tox21)
# Inconclusive results are not listed. A call without a number means that no potency is given here. Values without a mark were called inactive. Activity calls are given as the source filed them. The call rests on the fitted dose curve; in most records, active means well fitted curve in the direction sought with a large enough effect in the repeat runs; inconclusive means weak or mixed curves; inactive means no such curve, though single readings can be large; an effect the other way counts as inactive or inconclusive.
# Key:
# [1] = biological target: Cytochrome P450 2C19 (Homo sapiens) (UniProt P33261); assay: Cytochrome P450 Family 2 Subfamily C Member 19 (CYP2C19) small molecule antagonists: luciferase reporter qHTS assay (AID 1671197); further: nearly all actives have a fitted effect of over 65% in size; on activity change, negative = inhibition: series mostly up to about 120 µM
# Sequence of Cytochrome P450 2C19 (Homo sapiens) (P33261 whole entry, looked up): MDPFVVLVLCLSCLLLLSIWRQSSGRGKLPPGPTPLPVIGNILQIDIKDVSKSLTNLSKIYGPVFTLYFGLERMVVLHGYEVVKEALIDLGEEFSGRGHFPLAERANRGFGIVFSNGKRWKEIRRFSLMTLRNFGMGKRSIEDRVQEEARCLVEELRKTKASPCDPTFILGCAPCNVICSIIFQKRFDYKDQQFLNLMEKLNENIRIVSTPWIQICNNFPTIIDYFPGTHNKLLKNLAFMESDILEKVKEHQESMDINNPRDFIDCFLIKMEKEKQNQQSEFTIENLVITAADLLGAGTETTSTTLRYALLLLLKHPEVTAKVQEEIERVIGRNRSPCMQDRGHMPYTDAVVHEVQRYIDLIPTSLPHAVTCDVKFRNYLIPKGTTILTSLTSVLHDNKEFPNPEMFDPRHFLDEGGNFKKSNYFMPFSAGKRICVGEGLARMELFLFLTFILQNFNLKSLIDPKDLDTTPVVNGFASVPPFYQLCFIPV
# How it was run: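 P450-Glo CYP2C19 screening system; proluciferin substrate; DMSO compound stocks; 10 min RT preincubation; NADPH regeneration, 1 h at 37C; luciferin detection reagent, 20 min RT; luminescence as RLU.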
# [2] = biological target: Cytochrome P450 2C9 (Homo sapiens) (UniProt P11712); assay: Cytochrome P450 Family 2 Subfamily C Member 9 (CYP2C9) small molecule antagonists: luciferase reporter qHTS assay (AID 1671198); further: nearly all actives have a fitted effect of over 50% in size; on activity change, negative = inhibition: series mostly up to about 120 µM
# Sequence of Cytochrome P450 2C9 (Homo sapiens) (P11712 whole entry, looked up): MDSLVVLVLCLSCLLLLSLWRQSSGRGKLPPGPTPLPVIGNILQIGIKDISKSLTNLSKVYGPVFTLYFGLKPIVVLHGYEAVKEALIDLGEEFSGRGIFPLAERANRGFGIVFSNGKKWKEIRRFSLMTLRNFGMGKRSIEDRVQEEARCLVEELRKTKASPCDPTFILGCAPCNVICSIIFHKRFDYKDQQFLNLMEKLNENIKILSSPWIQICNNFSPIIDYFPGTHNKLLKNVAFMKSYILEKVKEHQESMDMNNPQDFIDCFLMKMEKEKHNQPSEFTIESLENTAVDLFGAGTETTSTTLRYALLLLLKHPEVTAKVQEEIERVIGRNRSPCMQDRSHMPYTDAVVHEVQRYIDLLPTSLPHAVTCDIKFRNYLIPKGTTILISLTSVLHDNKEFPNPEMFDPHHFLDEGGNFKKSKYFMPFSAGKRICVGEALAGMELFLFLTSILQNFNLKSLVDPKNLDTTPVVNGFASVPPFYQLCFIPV
# How it was run: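 Enzyme-substrate mix preincubated with compound 10 min at room temperature; reaction started with NADPH regeneration solution, 1 h 37C. Luminescent luciferin product read after 20 min detection reagent.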
# [3] = biological target: Cytochrome P450 1A2 (Homo sapiens) (UniProt P05177); assay: Cytochrome P450 Family 1 Subfamily A Member 2 (CYP1A2) small molecule antagonists: luciferase reporter qHTS assay (AID 1671199); further: nearly all actives have a fitted effect of over 50% in size; on activity change, negative = inhibition: series mostly up to about 120 µM
# Sequence of Cytochrome P450 1A2 (Homo sapiens) (P05177 whole entry, looked up): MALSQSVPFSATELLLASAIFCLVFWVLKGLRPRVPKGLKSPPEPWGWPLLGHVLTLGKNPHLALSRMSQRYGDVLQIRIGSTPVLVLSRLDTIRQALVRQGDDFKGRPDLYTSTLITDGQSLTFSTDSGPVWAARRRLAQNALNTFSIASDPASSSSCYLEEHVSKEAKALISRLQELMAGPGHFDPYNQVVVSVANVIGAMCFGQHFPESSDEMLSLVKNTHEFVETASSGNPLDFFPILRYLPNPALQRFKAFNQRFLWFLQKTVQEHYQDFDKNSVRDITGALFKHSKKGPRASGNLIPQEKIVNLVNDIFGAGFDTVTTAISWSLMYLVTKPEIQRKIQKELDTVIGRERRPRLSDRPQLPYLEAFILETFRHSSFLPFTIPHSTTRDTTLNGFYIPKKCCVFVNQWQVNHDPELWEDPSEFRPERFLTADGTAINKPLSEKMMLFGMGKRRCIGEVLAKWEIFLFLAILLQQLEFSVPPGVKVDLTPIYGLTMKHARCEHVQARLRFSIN
# How it was run: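 Human CYP1A2 activity measured with a P450-Glo proluciferin substrate; compounds in DMSO preincubated 10 min at room temperature with enzyme-substrate mix, then NADPH regeneration system added for 1 h. Luciferin detection reagent, 20 min, luminescence read.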
# [4] = biological target: Voltage-gated inwardly rectifying potassium channel KCNH2 (Homo sapiens) (UniProt Q12809); assay: Human Ether-a-go-go-Related Gene (hERG) channel small molecule antagonists: fluorescence cell-based qHTS assay (AID 1671200); further: nearly all actives have a fitted effect of over 50% in size;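 on activity change, negative = inhibition: hERG-expressing U2OS cells given a thallium stimulus after FluxOR II dye loading; series mostly up to about 77 µM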
# Sequence of Voltage-gated inwardly rectifying potassium channel KCNH2 (Homo sapiens) (Q12809 whole entry, looked up): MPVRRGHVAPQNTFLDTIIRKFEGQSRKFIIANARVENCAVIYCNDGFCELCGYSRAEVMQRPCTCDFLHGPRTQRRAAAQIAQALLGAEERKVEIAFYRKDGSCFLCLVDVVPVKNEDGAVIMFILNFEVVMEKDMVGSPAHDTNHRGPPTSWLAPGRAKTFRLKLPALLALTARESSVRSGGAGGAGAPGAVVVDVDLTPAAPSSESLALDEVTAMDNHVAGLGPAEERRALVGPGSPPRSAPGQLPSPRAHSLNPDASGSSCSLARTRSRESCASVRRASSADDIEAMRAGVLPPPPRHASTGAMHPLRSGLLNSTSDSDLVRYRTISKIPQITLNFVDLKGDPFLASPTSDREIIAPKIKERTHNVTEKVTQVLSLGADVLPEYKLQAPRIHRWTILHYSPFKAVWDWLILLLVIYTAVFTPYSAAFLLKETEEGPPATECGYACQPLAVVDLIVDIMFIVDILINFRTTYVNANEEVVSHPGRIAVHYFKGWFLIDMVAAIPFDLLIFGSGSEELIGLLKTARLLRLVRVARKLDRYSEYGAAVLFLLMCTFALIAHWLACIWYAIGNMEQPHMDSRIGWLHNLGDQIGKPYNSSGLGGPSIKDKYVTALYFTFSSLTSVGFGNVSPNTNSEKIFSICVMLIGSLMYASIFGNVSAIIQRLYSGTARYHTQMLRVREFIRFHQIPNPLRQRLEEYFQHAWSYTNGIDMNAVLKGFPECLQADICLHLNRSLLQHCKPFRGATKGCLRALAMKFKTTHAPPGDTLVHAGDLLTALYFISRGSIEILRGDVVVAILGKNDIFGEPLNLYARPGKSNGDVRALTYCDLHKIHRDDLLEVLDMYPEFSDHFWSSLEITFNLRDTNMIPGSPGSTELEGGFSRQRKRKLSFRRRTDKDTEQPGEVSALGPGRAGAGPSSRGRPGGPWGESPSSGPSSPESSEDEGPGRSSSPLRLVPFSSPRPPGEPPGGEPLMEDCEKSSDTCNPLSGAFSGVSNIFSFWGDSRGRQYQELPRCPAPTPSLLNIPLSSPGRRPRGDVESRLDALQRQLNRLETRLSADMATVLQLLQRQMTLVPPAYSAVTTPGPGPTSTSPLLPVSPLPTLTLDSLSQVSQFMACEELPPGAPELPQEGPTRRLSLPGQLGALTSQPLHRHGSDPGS
# How it was run: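 Read-out: thallium influx as a surrogate for potassium, tracked as fluorescence (480 nm ex/540 nm em) every second for 2 min after Stimulus Buffer addition in dye-loaded hERG-U2OS cells.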
# [5] = biological target: Cytochrome P450 3A4 (Homo sapiens) (UniProt P08684); assay: Cytochrome P450 Family 3 Subfamily A Member 4 (CYP3A4) small molecule antagonists: luciferase reporter qHTS assay (AID 1671201); further: nearly all actives have a fitted effect of over 50% in size; on activity change, negative = inhibition: series mostly up to about 120 µM
# Sequence of Cytochrome P450 3A4 (Homo sapiens) (P08684 whole entry, looked up): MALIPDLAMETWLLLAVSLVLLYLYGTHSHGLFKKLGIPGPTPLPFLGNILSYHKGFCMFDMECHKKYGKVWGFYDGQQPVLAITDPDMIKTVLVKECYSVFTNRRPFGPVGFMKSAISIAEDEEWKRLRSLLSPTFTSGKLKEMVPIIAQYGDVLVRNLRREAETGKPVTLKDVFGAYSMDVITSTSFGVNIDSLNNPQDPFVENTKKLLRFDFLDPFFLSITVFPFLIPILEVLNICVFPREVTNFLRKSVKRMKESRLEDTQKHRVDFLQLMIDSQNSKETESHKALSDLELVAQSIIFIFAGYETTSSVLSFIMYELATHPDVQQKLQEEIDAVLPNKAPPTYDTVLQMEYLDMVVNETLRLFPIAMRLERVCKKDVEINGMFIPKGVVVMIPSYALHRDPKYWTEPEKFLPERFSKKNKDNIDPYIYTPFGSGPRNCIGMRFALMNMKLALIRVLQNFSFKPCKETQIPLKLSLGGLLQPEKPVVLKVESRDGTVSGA
# How it was run: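 Luminescent readout (RLU) proportional to CYP3A4 activity, from luciferin generated off a proluciferin substrate. Enzyme–substrate mix plus compound 10 min at room temp, NADPH regeneration 1 h, detection reagent 20 min.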
# Potency means the concentration at half of the fitted maximal effect.
smiles,measurement,setting,value
C=C(C)C(=O)OC(C)C,Potency,[1],inactive
same,Potency,[2],inactive
same,Potency,[3],inactive
same,Potency,[4],inactive
same,Potency,[5],inactive
O=C(O)C1CCC(C(=O)O)CC1 (configuration not stated),Potency,[1],inactive
same,Potency,[2],inactive
same,Potency,[3],inactive
same,Potency,[4],inactive
same,Potency,[5],inactive
CN1CCC(=C2c3ccccc3CCc3sccc32)CC1,Potency,[1],8.71 µM (active)
same,Potency,[2],inactive
same,Potency,[3],inactive
same,Potency,[4],16.9 µM (active)
same,Potency,[5],inactive
O=C(NN1CCCC1)NS(=O)(=O)c1ccc(Cl)cc1,Potency,[1],inactive
same,Potency,[2],inactive
same,Potency,[3],inactive
same,Potency,[4],inactive
same,Potency,[5],inactive
Oc1ccc(Sc2ccc(O)cc2)cc1,Potency,[1],37.3 µM (active)
same,Potency,[2],inactive
same,Potency,[3],41.9 µM (active)
same,Potency,[4],inactive
same,Potency,[5],37.3 µM (active)
COCCOCCOCCOCCOC,Potency,[1],inactive
same,Potency,[2],inactive
same,Potency,[3],35.6 µM (active)
same,Potency,[4],inactive
same,Potency,[5],inactive
CCCCCCCCCCCCCCCCCBr,"activity change, negative = inhibition",[1],4.88% [at 23.6 µM]
same,"activity change, negative = inhibition",[2],0.482% [at 23.6 µM]
same,"activity change, negative = inhibition",[3],-12.4% [at 23.6 µM]
same,"activity change, negative = inhibition",[4],7.46% [at 15.8 µM]
same,"activity change, negative = inhibition",[5],1.19% [at 23.6 µM]
O=C(O)COC(=O)Cc1ccccc1Nc1c(Cl)cccc1Cl,Potency,[1],inactive
same,Potency,[2],13.8 µM (active)
same,Potency,[3],inactive
same,Potency,[4],inactive
same,Potency,[5],inactive
Cn1c(=O)c2c(ncn2CC(O)CO)n(C)c1=O (configuration not stated),Potency,[1],inactive
same,Potency,[2],inactive
same,Potency,[3],inactive
same,Potency,[4],inactive
same,Potency,[5],inactive
NC1CCN(c2nc3c(cc2F)c(=O)c(C(=O)O)cn3-c2ccc(F)cc2F)C1 (configuration not stated),Potency,[1],inactive
same,Potency,[2],inactive
same,Potency,[3],inactive
same,Potency,[4],inactive
same,Potency,[5],inactive
CCCC(=O)OCC,Potency,[1],inactive
same,Potency,[2],12.6 µM (active)
same,Potency,[3],inactive
same,Potency,[4],inactive
same,Potency,[5],inactive
NC(=S)N/N=C/c1cccnc1,Potency,[1],inactive
same,Potency,[2],inactive
same,Potency,[3],17.4 µM (active)
same,Potency,[4],inactive
same,Potency,[5],inactive
OCCC1CCCCN1 (configuration not stated),Potency,[1],inactive
same,Potency,[2],inactive
same,Potency,[3],inactive
same,Potency,[4],inactive
same,Potency,[5],inactive
COc1ccccc1OC(=O)Oc1ccccc1OC,Potency,[1],9.77 µM (active)
same,Potency,[2],inactive
same,Potency,[3],4.56 µM (active)
same,Potency,[4],inactive
same,Potency,[5],inactive
Cc1ccc(C(=O)C(C)CN2CCCCC2)cc1 (configuration not stated),Potency,[1],7.76 µM (active)
same,Potency,[2],inactive
same,Potency,[3],inactive
same,Potency,[4],inactive
same,Potency,[5],inactive
O=C1CCCCCO1,Potency,[1],inactive
same,Potency,[2],inactive
same,Potency,[3],35.9 µM (active)
same,Potency,[4],inactive
same,Potency,[5],inactive
c1ccc(CNCc2ccccc2)cc1,Potency,[1],6.33 µM (active)
same,Potency,[2],44.8 µM (active)
same,Potency,[3],25.2 µM (active)
same,Potency,[4],inactive
same,Potency,[5],inactive
CCCCCCc1ccc(N)cc1,Potency,[1],3.56 µM (active)
same,Potency,[2],17.8 µM (active)
same,Potency,[3],28.3 µM (active)
same,Potency,[4],inactive
same,Potency,[5],35.6 µM (active)
O=[N+]([O-])c1cc[n+]([O-])cc1,Potency,[1],35.6 µM (active)
same,Potency,[2],39.9 µM (active)
same,Potency,[3],31.7 µM (active)
same,Potency,[4],inactive
same,Potency,[5],63.3 µM (active)
Nc1nc(N)c2nc(CNc3ccc(C(=O)N[C@@H](CCC(=O)O)C(=O)O)cc3)cnc2n1,Potency,[1],inactive
same,Potency,[2],inactive
same,Potency,[3],inactive
same,Potency,[4],inactive
same,Potency,[5],inactive
CC[C@H](C)[C@H](N)C(=O)O,Potency,[1],inactive
same,Potency,[2],inactive
same,Potency,[3],inactive
same,Potency,[4],inactive
same,Potency,[5],inactive
Cc1ccc2c(ccc3ccccc32)c1,Potency,[1],35.7 µM (active)
same,Potency,[2],35.7 µM (active)
same,Potency,[3],3.18 µM (active)
same,Potency,[4],inactive
same,Potency,[5],inactive
O=C(O)[C@@H]1[C@H]2C[C@H]3c4[nH]c5ccccc5c4CCN3C[C@@H]2CC[C@@H]1O,Potency,[1],8.71 µM (active)
same,Potency,[2],inactive
same,Potency,[3],inactive
same,Potency,[4],inactive
same,Potency,[5],inactive
NC(N)=N/N=C/c1c(Cl)cccc1Cl,Potency,[1],inactive
same,Potency,[2],inactive
same,Potency,[3],15.5 µM (active)
same,Potency,[4],inactive
same,Potency,[5],inactive
CCCOc1ccc2nc(NC(=O)OC)[nH]c2c1,Potency,[1],inactive
same,Potency,[2],inactive
same,Potency,[3],inactive
same,Potency,[4],inactive
same,Potency,[5],inactive
CCCCCCOC(=O)CCC,Potency,[1],inactive
same,Potency,[2],inactive
same,Potency,[3],inactive
same,Potency,[4],inactive
same,Potency,[5],inactive
CC(C)c1ccc2c(C(C)C)cc(C(C)C)c(S(=O)(=O)O)c2c1,Potency,[1],inactive
same,Potency,[2],29.2 µM (active)
same,Potency,[3],inactive
same,Potency,[4],inactive
same,Potency,[5],inactive
CC(=O)c1ccc2c(c1)[C@H](NC(=O)c1ccc(F)cc1)[C@@H](O)C(C)(C)O2,Potency,[1],inactive
same,Potency,[2],33.5 µM (active)
same,Potency,[3],33.5 µM (active)
same,Potency,[4],inactive
same,Potency,[5],29.9 µM (active)
Cl/C(=C\n1cncn1)c1ccc(Cl)cc1Cl,Potency,[1],1.38 µM (active)
same,Potency,[2],15.5 µM (active)
same,Potency,[3],1.55 µM (active)
same,Potency,[4],inactive
same,Potency,[5],inactive
CCCCCCCCCC(=O)OCC,Potency,[1],56.4 µM (active)
same,Potency,[2],inactive
same,Potency,[4],inactive
same,Potency,[5],inactive
NC(N)=NN=C(/C=C/c1ccc([N+](=O)[O-])o1)/C=C/c1ccc([N+](=O)[O-])o1,Potency,[1],3.89 µM (active)
same,Potency,[2],24.5 µM (active)
same,Potency,[4],2.39 µM (active)
